According to PubChem BioAssay (NCATS):
Unmarked numbers belong to inactive results. Results filed as inconclusive are left out. Active and inactive are the calls of the source. Unless noted, calls follow the shape of the dose curve; as a rule, active = well fitted curve in either direction with a large enough effect (not every such curve was filed as active); inconclusive = small, poorly fitted or top-dose-only effect, or another doubt; inactive = flat fitted curve, though single readings scatter.

Key:
[1] = AP1 Signaling Pathway (AID 357); conditions: ME-180 AP-1-bla reporter, EGF-induced, beta-lactamase ratio, 5 h; at 17.2 µM (top of the series) unless noted;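 also: ME-180 reporter cells stimulated with EGF at its EC50 level; % is scaled to controls: 0 for no effect and ±100 for the full control effect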
Summary of the method: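 In this screen, ME-180 cells in Opti-MEM with 0.5% dialyzed FBS received EC50 EGF and compound titrations for 5 h. AP-1 reporter beta-lactamase was detected via CCF4 ratio, giving AC50 for positive and negative modulators.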

[2] = NFAT Signaling Pathway (AID 444); conditions: Jurkat NFAT-bla M1, carbachol, beta-lactamase ratio, 5 h; at 17.2 µM (top of the series) unless noted;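 also: carbachol stimulus at about its EC50 of 1 µM final; % is scaled to controls: 0 for no effect and ±100 for the full control effect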
Summary of the method: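 Read-out: CCF4 FRET ratio (460 nm/530 nm) after 1 h RT dye loading, used for %activity and AC50 from titration series. Cells: Jurkat NFAT-β-lactamase/M1 line, treated with compound plus 1 uM carbachol for 5 h, 37 °C.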

[3] = Stat Signaling Pathway (AID 446); conditions: ME-180 (cervical carcinoma) SIE beta-lactamase reporter, IL-6 stimulated, 5 h; at 17.2 µM (top of the series) unless noted;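 also: ME-180 cervical cancer cells given 40 pM IL-6 alongside compound; SIE-controlled beta-lactamase reporter measured as 460/530 nm FRET emission ratio; % is scaled to controls: 0 for no effect and ±100 for the full control effect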
Summary of the method: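 Emission at 460 and 530 nm (excitation 405 nm) reports SIE-controlled beta-lactamase in ME-180 cells. Cells received compound with 40 pM IL-6 for 5 hrs at 37 C; data scaled between 300 pM IL-6 and 125 nM JAK-inhibitor controls.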

[4] = target: Glucocorticoid receptor (Homo sapiens) (UniProt P04150); assay: GR-GFP Redistribution (AID 450;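 active = compounds whose dose series gives a full or clear partial fitted curve of increased nuclear translocation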; also: potency is read from the fitted curve at half-maximal effect)
Sequence of Glucocorticoid receptor (Homo sapiens) (P04150 whole entry, looked up): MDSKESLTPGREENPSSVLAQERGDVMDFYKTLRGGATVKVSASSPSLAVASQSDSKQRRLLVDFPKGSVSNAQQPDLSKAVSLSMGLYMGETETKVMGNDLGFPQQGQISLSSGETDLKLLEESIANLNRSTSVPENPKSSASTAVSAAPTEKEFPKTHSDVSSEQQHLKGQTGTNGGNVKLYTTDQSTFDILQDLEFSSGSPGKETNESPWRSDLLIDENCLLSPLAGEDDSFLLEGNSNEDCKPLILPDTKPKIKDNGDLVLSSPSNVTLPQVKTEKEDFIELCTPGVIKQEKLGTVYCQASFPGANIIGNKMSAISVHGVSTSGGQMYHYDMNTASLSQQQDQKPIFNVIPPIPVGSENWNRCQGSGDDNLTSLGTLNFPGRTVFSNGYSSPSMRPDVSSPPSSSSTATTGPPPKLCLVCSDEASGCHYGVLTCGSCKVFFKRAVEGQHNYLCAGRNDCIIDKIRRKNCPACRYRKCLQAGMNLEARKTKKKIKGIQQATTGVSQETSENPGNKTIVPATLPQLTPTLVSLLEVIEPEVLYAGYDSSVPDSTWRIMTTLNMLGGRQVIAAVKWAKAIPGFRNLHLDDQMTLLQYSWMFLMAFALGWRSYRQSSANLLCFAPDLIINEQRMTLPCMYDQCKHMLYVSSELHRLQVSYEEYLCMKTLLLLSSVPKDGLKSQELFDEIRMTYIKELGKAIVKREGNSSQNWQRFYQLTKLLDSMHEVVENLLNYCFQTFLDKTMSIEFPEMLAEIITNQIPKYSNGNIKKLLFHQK

Row | Structure (SMILES) | activity change, negative = inhibition [1] [%] | activity change, negative = inhibition [2] | activity, negative = inhibition [3] [%] | Potency [4] [µM]
1 | Cc1ccc(N(CC(O)CN(C)C)S(=O)(=O)c2ccccc2)cc1 (stereo not drawn) | -7.29 | -10.3% | 1.04 | > 20.6
2 | CC(=Nc1ccc(C)c(C)c1)C1=C(O)CCC1=O | 13.3 | -8.58% | 24.8 | > 20.6
3 | Cc1ccc2cc(CNC(C)C)c(=O)[nH]c2c1 | 3.13 | -10.3% | -4.43 | > 20.6
4 | CN1C(=O)NC(NC(=O)c2ccco2)(C(F)(F)F)C1=O (stereo not drawn) | 3.54 | 4.93% | 9.87 | > 20.6
5 | COCCNc1nc2c(c(=O)n(C)c(=O)n2C)n1Cc1cccc(C(F)(F)F)c1 | 13.5 | 5.18% | 226 | > 20.6
6 | CCOC(=O)c1ccc(NC(=O)CCC(CC)C(=O)O)cc1 (stereo not drawn) | -2.51 | -11.6% | 3.77 | > 20.6
7 | Cn1c(SCC(=O)NCc2ccccc2)nc2ccccc21 | -0.959 | 1.73% | 4.04 | > 20.6
8 | Cc1c(C(=O)O)c(=S)sn1CCOc1ccccc1 | -0.1 | 10.4% | 5.37 | > 20.6
9 | CSCCC(CO)NC(=O)OCc1ccccc1 (stereo not drawn) | 0.666 | -0.945% | 2.15 | > 20.6
10 | CC(NC(=O)NC(N)=O)(C(F)(F)F)C(F)(F)F | 0.637 | -0.043% | -1.84 | > 20.6
11 | O=C(NCCCn1ccnc1)c1cccnc1 | 14.4 | -7.91% | 6.38 | > 20.6
12 | CCC(=O)OC1=C2C(=Nc3c(c(=O)n(C)c(=O)n3C)C2c2ccccc2)c2ccccc21 (stereo not drawn) | 8.9 | -4% | 14.9 | > 20.6
13 | Cc1nc2sc(C)c(C)c2c(=O)o1 | -1.58 | 4.96% | -1.71 | > 20.6
14 | CC1(C)C/C(=C(/C#N)C(N)=O)CCO1 | -0.694 | 2.44% | 4.37 | > 20.6
15 | COc1ccccc1-n1c(N)c(C(=O)NCC2CCCO2)c2nc3ccccc3nc21 (stereo not drawn) | 19.4 | 21.4% | -0.0521 | > 20.6
16 | CCc1nc2n[nH]c(N)c2c2c1CSC(C)(C)C2 | 1.67 | 14.6% | -13.2 | > 20.6
17 | COC(=O)c1ccc(C2/C(=C(/O)c3ccc(OC)cc3)C(=O)C(=O)N2Cc2ccco2)cc1 (stereo not drawn) | -4.01 | -12% | -22.4 | > 20.6
18 | Cc1ccc(-n2c(N)c(C(N)=O)sc2=S)cc1 | 6.9 | 9.14% | -24.5 | > 20.6
19 | CC(NC(=O)NCc1cccnc1)(C(F)(F)F)C(F)(F)F | 12.2 | -2.79% | 2.04 | > 20.6

Row | Structure (SMILES) | activity change, negative = inhibition [1] [%] | activity change, negative = inhibition [2] | activity, negative = inhibition [3] [%] | Potency [4] [µM]
20 | O=C(O)C1CC(=O)n2c(nc3ccccc32)S1 (stereo not drawn) | -9.56 | -10.4% | 6.25 | > 20.6
21 | Cc1cc(CCC(=O)O)c(C)cc1CCC(=O)O | 14.2 | 2.85% | 7.37 | > 20.6
22 | C[n+]1cccc(CNC(=O)/C=N/O)c1 | -0.78 | 2.4% | 7.83 | > 20.6
23 | c1ccc(OCc2nn3c(-c4cccnc4)nnc3s2)cc1 | -6.61 | 2.29% | -4.47 | > 20.6
24 | C=CCn1c(C2CC(=O)N(c3ccc(C)cc3)C2)nc2ccccc21 (stereo not drawn) | -0.041 | 5.1% | 5.25 | > 20.6
25 | CC(C)CN1C(=O)NC(NC(=O)c2cccnc2)(C(F)(F)F)C1=O (stereo not drawn) | -6.13 | 3.51% | -1.02 | > 20.6
26 | Cc1c(NS(=O)(=O)c2cccc3nsnc23)c(=O)n(-c2ccccc2)n1C | 16.3 | -7.17% | 0.737 | > 20.6
27 | Cc1cc(=O)oc(C)c1C(=O)NCC(C)C | 0.878 | -1.32% | 8.66 | > 20.6
28 | O=C(c1ccc(N2C(=O)C3CC=C(Cl)CC3C2=O)cc1)N1CCCCC1 (stereo not drawn) | -18.4 | 13% | -8.18 | > 20.6
29 | COC(=O)C1=C(C)OC(N)=C(C#N)C1c1ccc(OC)c(OC)c1OC (stereo not drawn) | 11.2 | -15.6% | 8.15 | > 20.6
30 | CCOC(=O)NC(Nc1cc(C)on1)(C(F)(F)F)C(F)(F)F | 20.3 | -2.55% | 12.3 | > 20.6
31 | CCOC(=O)CCCCC(=O)NC(CO)C(=O)NC (stereo not drawn) | 13.2 | 6.3% | 8.86 | > 20.6
32 | O=C(OCCCN1CCCC1)C1(c2ccccc2)CCCC1 | 14.4 | -82.8% (active) | 13.7 | > 20.6
33 | O=c1[nH]c(-c2ccccn2)nc2ccccc12 | -2.38 | -10.6% | 13.3 | > 20.6
34 | O=C(Nc1cccnc1)c1cccnc1 | 11.7 | -7.91% | 4.68 | > 20.6
35 | CCCCCSc1nc(O)cc(=O)[nH]1 | -9.05 | 11.4% | -6.56 | > 20.6
36 | COc1cccc(/C(O)=C2/C(=O)C(=O)N(CCN(C)C)C2c2ccc(Br)cc2)c1 (stereo not drawn) | -1.11 | 20.3% | 0.896 | > 20.6
37 | CCC(NC(=O)NC1=NCCS1)(C(F)(F)F)C(F)(F)F | 8.03 | -10% | 15.4 | > 20.6
38 | COc1ccc(C2NC3=C(CCC3)C3(C#N)C(OC)(OC)N=C(N)C23C#N)cc1 (stereo not drawn) | -8.29 | 6.55% | -5.86 | > 20.6

Row | Structure (SMILES) | activity change, negative = inhibition [1] [%] | activity change, negative = inhibition [2] | activity, negative = inhibition [3] [%] | Potency [4] [µM]
39 | OCCCc1nc2ccccc2n1CCc1ccccc1 | 6.55 | -7.48% | -0.378 | > 20.6
40 | O=C(c1cc(N2CCCCC2)nc2ccccc12)N1CCOCC1 | -15.6 | -13.8% | 4.94 | > 20.6
41 | N#CCCN(C(=O)c1ccco1)c1ccccc1 | -22.8 | 2.26% | 9.28 | > 20.6
42 | CCCOC(=O)CSC1=C(C#N)C(c2ccccc2OC)C(C#N)C(=O)N1 (stereo not drawn) | -16.4 | 13.9% | -22.7 | > 20.6
43 | Nc1c(C(=O)NCc2ccco2)sc2nc(N3CCOCC3)c3c(c12)CCCC3 | -27.5 | 16.8% | -13.4 | > 20.6
44 | CN1CCN(c2ncnc3c2[nH]c2ccc(F)cc23)CC1 | 7.75 | -5.03% | 11.7 | > 20.6
45 | O=CNC(=O)c1ccccc1C(=O)O | -3.37 | 3.48% | 20.3 | > 20.6
46 | CCCCOc1ccccc1C(=O)NCCCC(=O)O | -11.8 | -5.11% | 8.07 | > 20.6
47 | Cc1c(C)n(C(=O)CSc2nccn2C)c2ccccc12 | 14.1 | -0.559% | 0.828 | > 20.6
48 | C=C(C)CSC1=C(C#N)C(c2ccsc2)CC(=O)N1 (stereo not drawn) | -7.58 | -0.539% | -1.45 | > 20.6
49 | O=C(Nc1ccc2c(c1)OCCO2)c1ccc(Br)o1 | -1.9 | 6.17% | 6.03 | > 20.6
50 | COc1ccc(-c2cc3nc4n(c(=O)c3s2)CCOC4)cc1 | 18.4 | -10.1% | 0.631 | > 20.6
51 | CN1CC(=O)Nc2ccc(F)cc2C1=O | 13.4 | -4.14% | 3.5 | > 20.6
52 | CCn1cc(/C=N/O)c(C)n1 | -0.439 | -4.37% | 14 | > 20.6
53 | COc1cccc(C2CC(c3ccccc3Cl)n3nc(N)nc3N2)c1 (stereo not drawn) | -5.25 | -4.65% | -3.07 | > 20.6
54 | CCCCCSc1nc(C)c(CC(=O)O)c(=O)[nH]1 | -1.76 | 15.5% | 12.4 | > 20.6
55 | NC(=O)CSc1c[nH]c2ccccc12 | 2.78 | 0.963% | -0.854 | > 20.6
56 | Cc1sccc1C1C(C#N)=C(N)SC(N)=C1C#N | -12.4 | 15% | -25.4 | > 20.6
57 | CC1(C)CN(O)CCN1O | 29.1 | 0.875% | 7.69 | > 20.6
